From PubChem
rCAG binder = binds r(CAG) RNA repeats. r(CAG) RNA repeat, TO-PRO-1 dye displacement fluorescence. inhibition, % at 3 µM. actives 1.3% (n = 370,000);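 active means inhibition above the plate cutoff, the mean of all test compounds on that plate plus 3 SD, cut at about 35% in these data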;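 further: 0% = DMSO alone and 100% = 100 µM mitoxantrone as full dye displacement; higher means more dye released from RNA so lower well fluorescence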
PRMT1 FP inh = inhibitors of human PRMT1. Q99873. recombinant PRMT1, activity-based probe fluorescence polarization. inhibition, % at 2.79 µM. actives 1.3% (n = 370,000). AID 652257;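 active means inhibition above about 21% made by adding two undisclosed values, limit read from the data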
Target sequence (Q99873 whole entry, looked up): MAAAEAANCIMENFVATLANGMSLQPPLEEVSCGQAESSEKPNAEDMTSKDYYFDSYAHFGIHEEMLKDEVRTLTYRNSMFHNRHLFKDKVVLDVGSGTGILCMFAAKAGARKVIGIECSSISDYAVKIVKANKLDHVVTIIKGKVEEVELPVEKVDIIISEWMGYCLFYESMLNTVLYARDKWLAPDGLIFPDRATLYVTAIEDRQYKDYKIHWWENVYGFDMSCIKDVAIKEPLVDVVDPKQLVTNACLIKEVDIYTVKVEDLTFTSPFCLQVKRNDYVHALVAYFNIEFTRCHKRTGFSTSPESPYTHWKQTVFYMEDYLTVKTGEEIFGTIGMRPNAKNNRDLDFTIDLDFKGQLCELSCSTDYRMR
ABHD5 PLIN5 PPI = inhibitors of human ABHD5-perilipin-5 interaction | Q00G26+Q8WTS1 | Split G. princeps luciferase complementation, luminescence, 4 h | inhibition, % at 4 µM | actives 0.78% (n = 360,000);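 active means inhibition above the mean inhibition across every tested compound plus 3 SD, cut at about 22% in these data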;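 further: 0% = DMSO only wells and the 100% control is not disclosed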
LANA-H2A inh = blocks KSHV LANA binding to histone H2A/H2B | Q9QR71 | cell-free LANA-H2A/H2B peptide, fluorescence polarization | inhibition, % (test concentration not listed) | actives 0.6% (n = 320,000) | AID 2629; in the data active means inhibition mostly above about 10%, no sharp cut-off; inactive means mostly below about 6.7%
Rtt109 HAT inh = inhibitors of Candida albicans Rtt109/Vps75 histone acetyltransferase. Q5AAJ8. purified Rtt109/Vps75, ThioGlo CoA-SH fluorescence, 4 h. actives 0.16% (n = 330,000). inhibition, % at 34.9 µM. AID 540336;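 active means inhibition of at least 50% in every replicate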
ALR H2O2 inh = inhibitors of human sulfhydryl oxidase ALR; purified ALR, DTT oxidation, H2O2 HRP-luminol luminescence; P55789; inhibition, % (test concentration not listed); actives 3.8% (n = 290,000);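 active means mean replicate inhibition above about 79%, with every replicate also reaching it, limit read from the data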
* marks the source's active call; other numbers are inactive results; ? = inconclusive; / = no result shown. The list is not random: actives were taken first. Their share in the collection is about 5.9%.

SMILES	rCAG binder	PRMT1 FP inh	ABHD5 PLIN5 PPI	LANA-H2A inh	Rtt109 HAT inh	ALR H2O2 inh
Cc1n[nH]c(C)c1Sc1ccccc1N	-2	2	-1	0	-16	96*
COC(=O)c1ccccc1OCC(=O)N1CCN(c2ccc(OC)cc2)CC1	-4	-1	-1	-2	-1	88*
CC1(C)CC2CC(C)(CN2C(=O)COC(=O)c2ccc(NC(=O)CC#N)cc2)C1 (stereo not given)	8	-1	-2	-2	15	98*
O=C(COC(=O)Cc1ccsc1)Nc1ccc(Br)cc1	0	-7	-8	/	-3	/
CCOc1cccc(C2C(C(=O)c3ccc(C)o3)=C(O)C(=O)N2Cc2ccncc2)c1 (stereo not given)	0	2	-5	-2	-1	0
CC1CCCN(S(=O)(=O)c2ccc(C(=O)Nc3nnc(C4CC4)o3)cc2)C1 (stereo not given)	16	1	-6	-2	-2	4
COc1cc(CC2COC(=O)C2(O)Cc2ccc(O)c(OC)c2)ccc1O (stereo not given)	0	-5	1	8	6	87*
Cc1ccc(NC(=O)COC(=O)CSC(=S)N2CCOCC2)cc1	-4	-4	0	0	-12	98*
Cc1nn(-c2ccccc2Cl)c(Cl)c1/C=N/Nc1nc2ccccc2s1	4	-1	-3	-1	-5	-4
Cc1ccc2nc(C)cc(N/N=C/c3ccccc3O)c2c1	0	-8	8	4	-10	99*
COc1ccc2nc(C)cc(N/N=C/c3ccccc3)c2c1	/	/	9	6	?	-1
O=C(CSCc1nc2ccccc2[nH]1)Nc1ccc(Oc2ccccc2)cc1	5	-1	-8	-2	3	-8
O=C(O)CCN1C(=O)/C(=C/c2cccc(OCc3ccc(F)cc3)c2)SC1=S	/	19	/	/	/	/
CCOC(=O)[C@]12CCCC3=C1N(CCC3)C(=O)[C@@H](CC(=O)NCc1cccc3ccccc13)C2	-1	3	/	/	/	/
Oc1ccc(/C=N/N2CCN(Cc3ccccc3)CC2)cc1	-5	0	-7	7	-2	82*
O=C1NC(=O)N2CCSC2(Cc2ccccc2)N1 (stereo not given)	0	21*	-26	/	0	/
CCCCNC(=O)c1onc(CSc2ccc(C)c(C)c2)c1C(=O)O	34	3	-5	3	4	98*
COCCCNC(=O)C[C@H]1C[C@@]2(C(=O)OC)C(=C[C@H](C(C)(C)C)O[C@@H]2C)N(CCC2=CCCCC2)C1=O	1	-3	/	/	/	/
COc1cccc2c1C(=N)c1c(O)c3c(c(O)c1C2=O)CC(O)(C(C)=O)CC3OC1CC(N)C(O)C(C)O1 (stereo not given)	/	/	11	/	-2	/
O=C(Cc1ccccc1)NNc1c2ccccc2nc2ccccc12	1	5	-2	4	-2	98*
COC(=O)c1cc(-c2cccc(C(F)(F)F)c2)c(=O)n2c1CCC2	0	3	/	/	/	/
Nc1cc([N+](=O)[O-])ccc1O	4	4	8	0	5	99*
ON=C1c2ccccc2-c2cc(Br)ccc21	13	4	-2	/	-4	/
CN(C)c1ccc(/C=N/O)cc1	-4	4	-1	4	-4	99*
CN1C/C(=C/c2ccccc2[N+](=O)[O-])C(=O)/C(=C\c2ccccc2[N+](=O)[O-])C1	8	3	-4	/	7	/
SMILES	rCAG binder	PRMT1 FP inh	ABHD5 PLIN5 PPI	LANA-H2A inh	Rtt109 HAT inh	ALR H2O2 inh
O=C1c2ccccc2C(=O)c2c1cccc2N1CCCC1	11	14	3	0	1	/
Cc1ccc(O)c(CCc2ccc(O)cc2)n1	-1	-3	-3	6	-2	94*
O=[N+]([O-])c1cccc(/C=N/Nc2nccnc2Cl)c1	1	-2	7	54*	0	19
Nc1cc(OC(=O)c2ccco2)nn1S(=O)(=O)c1ccc(F)cc1	-2	0	-5	0	4	98*
CC(C)(C)c1ccc(C(=O)NC(=S)NNC(=O)COc2ccccc2)cc1	8	6	-14	-6	2	99*
OC(COC1CCCCC1)CN1CCCCC1 (stereo not given)	0	-3	0	3	-1	-6
O=C(N/N=C/C(Br)=C/c1ccccc1)c1ccncc1	5	-4	9	-3	9	/
